In the library only some 3.5% were active in any assay of this set; here they are far more common.
FBW7 activator = activators of human E3 ligase FBW7; Q969H0; AlphaScreen FBW7–phospho-cyclin E peptide binding, activator screen; normalized activity (activation), % at 26.1 µM; hit rate 0.13% among 650,000; AID 1259310; in the data active = normalized activity above about 1.9%;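 also: purified mutant Fbw7 with reduced substrate affinity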
Target sequence (Q969H0 whole entry, looked up): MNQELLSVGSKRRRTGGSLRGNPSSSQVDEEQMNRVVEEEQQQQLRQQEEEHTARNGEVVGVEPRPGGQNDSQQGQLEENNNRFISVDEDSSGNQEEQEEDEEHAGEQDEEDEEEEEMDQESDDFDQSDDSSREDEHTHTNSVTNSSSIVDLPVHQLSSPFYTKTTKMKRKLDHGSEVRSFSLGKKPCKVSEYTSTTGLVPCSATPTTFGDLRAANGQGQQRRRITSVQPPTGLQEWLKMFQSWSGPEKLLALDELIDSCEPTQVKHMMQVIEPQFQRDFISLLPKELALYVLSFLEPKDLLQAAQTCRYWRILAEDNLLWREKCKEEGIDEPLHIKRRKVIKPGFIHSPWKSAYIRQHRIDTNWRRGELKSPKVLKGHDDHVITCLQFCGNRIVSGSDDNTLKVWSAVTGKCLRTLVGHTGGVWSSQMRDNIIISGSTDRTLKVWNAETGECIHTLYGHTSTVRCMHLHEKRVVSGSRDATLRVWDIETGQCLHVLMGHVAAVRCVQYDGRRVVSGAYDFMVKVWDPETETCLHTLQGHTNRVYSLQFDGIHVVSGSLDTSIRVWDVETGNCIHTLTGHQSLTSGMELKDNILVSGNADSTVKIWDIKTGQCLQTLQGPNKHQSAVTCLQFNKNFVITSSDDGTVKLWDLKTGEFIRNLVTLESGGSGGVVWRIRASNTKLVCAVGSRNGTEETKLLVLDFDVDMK
GPR151 activ = activators of human GPR151; Q8TDV0; PathHunter beta-arrestin GPR151 cells, luminescence; activation, % at 11.2 µM; hit rate 1% among 650,000; in the data active = activation above about 4.9%;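 also: 0% = median of compound wells and 100% = cells with positive control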
MITF inh = human MITF inhibition, primary screen; hit rate 0.91% among 650,000; inhibition, % at 2.6 µM; O75030; AlphaScreen MITF homodimerization, bead proximity signal; AID 1259374; in the data active = inhibition above about 50%;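 also: 0% = vehicle wells with protein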
TEAD-YAP block = TEAD-YAP interaction inhibition | inhibition, % at 9.12 µM | HEK-TIYL cells, TEAD-Gal4/YAP UAS-luciferase luminescence | AID 1259422 | hit rate 1.4% among 640,000; in the data active = inhibition above about 32%;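 also: 0% = median of test compound wells and 100% = reference inhibitor wells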
MITF confirm = confirmation of human MITF inhibitors; hit rate 16% among 4,700; shares compounds with MITF inh; inhibition, % at 2.6 µM; AlphaScreen MITF homodimerization, biotin/His-MITF beads;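 active = inhibition above a cutoff derived from the DMSO control wells, cut at about 28% in these data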;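 also: 0% = MITF dimer wells with DMSO only; inhibitors lower the bead chemiluminescence by keeping MITF from dimerizing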
AS interf DR = optically interferes with AlphaScreen signal in dose response | hit rate 6% among 480 | shares compounds with MITF inh | IC50, µM | AlphaScreen optical interference counterscreen, cell-free; call rule not given here
AlphaScreen intf2 = counter-screen: compounds optically interfering with AlphaScreen. shares compounds with MITF inh. LysRS AlphaScreen counterscreen, signal interference, triplicate. inhibition, % at 2.6 µM. hit rate 7.6% among 4,700;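 active = inhibition above a cutoff derived from the DMSO control wells, cut at about 30% in these data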
An asterisk follows results filed as active; / = no result shown.

SMILES	FBW7 activator	GPR151 activ	MITF inh	TEAD-YAP block	MITF confirm	AlphaScreen intf2	others
CCCn1c(-c2ccc(OC)cc2)nc2c(c(=O)c3ccccc3n2C)c1=O	-0.1	-0.4	90.0*	-10.9	-7.5	-4.2
O=C(c1ccccn1)N1CCN(c2ccc(-c3ccccn3)nn2)CC1	-1.5	-1.1	123.4*	-9.9	112.0*	100.6*
Cn1c(-c2ccc(F)cc2)cnc1NCc1cccc(F)c1	0.5	-0.6	52.7*	-8.7	-4.3	-4.8
Clc1cccc(Cl)c1OCCCn1ccnc1	-0.3	0.7	51.7*	-2.0	0.7	1.2
Cc1cc(C)c(C)c(S(=O)(=O)N2CCN(CC(O)COCc3ccco3)CC2)c1C (configuration not stated)	-0.1	-0.6	51.4*	-2.9	6.7	11.8
Cc1cccc(C2C3=C(CC(C)(C)CC3=O)Nc3c2c(=O)n(C)c(=O)n3C)c1 (configuration not stated)	0.1	-0.4	10.5	2.8	/	/
N#C/C(=C\c1c[nH]c2ccccc12)C(=O)N1CCc2ccccc2C1	-0.1	-0.7	-11.5	-10.2	/	/
Cc1sc2ccc(Cl)cc2[n+]1CC(O)CS(=O)(=O)O (configuration not stated)	-0.6	-0.4	7.1	21.7	/	/
COc1cc(/C=C2\SC(=Nc3ccccc3)NC2=O)ccc1O	0.1	-0.6	13.1	2.1	/	/
CCC12c3ccccc3C(c3ccccc31)C1C(=O)NC(=O)C12 (configuration not stated)	-0.2	2.6	71.0*	-0.7	63.1*	-30.6	AS interf DR=>6.48
COC(=O)Cc1[nH]nc2c1C1(C(=O)Nc3ccccc31)C(C#N)=C(N)O2 (configuration not stated)	-0.1	-0.1	66.3*	-6.3	10.8	-1.9
COc1ccccc1C(=O)NCc1nnc(SCC(=O)N2N=C(c3cccs3)CC2c2cccc(OC)c2OC)n1-c1ccccc1 (configuration not stated)	-0.1	0.7	-9.5	-12.9	/	/
CN(CCc1ccccn1)Cc1ccccc1Br	0.0	0.5	81.0*	3.1	0.8	11.5
Cc1cc(N)n(-c2ccc(Oc3ccccc3)cc2S(=O)(=O)O)n1	1.0	-1.1	51.9*	5.7	4.6	4.4
Cc1ccc2oc(=O)c3cnn(CC(=O)Nc4cc(C)on4)c3c2c1	0.0	0.5	3.0	4.4	/	/
O=C(COc1ccccc1)Nc1ccc(NC(=O)c2cccs2)cc1	-0.2	0.6	51.2*	-0.6	-15.9	0.7
COc1ccccc1N1CCN(C(=O)c2ccc3c(c2)C(=O)N(c2ccccn2)C3=O)CC1	0.3	-1.0	67.7*	1.3	-6.7	-4.4
Cc1cccc(NC(=O)C2CCN(S(=O)(=O)c3ccc4c(c3)oc(=O)n4C)CC2)c1	-0.2	-0.5	-10.2	-5.7	/	/
Brc1ccc(CN2CCN(Cc3cccnc3)CC2)cc1	0.0	3.5	84.3*	-4.1	1.2	9.1
CCN(CC)CCCOc1ccc2ccccc2c1	-0.1	-0.2	66.3*	-24.3	-7.1	-3.6
COc1ccccc1C(=O)Nn1c(-c2ccc(Br)cc2)nc2ccccc2c1=O	-0.1	0.0	-0.8	7.1	/	/
CC(C)[C@H]1NC(=O)[C@H]2CN(C(=O)NCc3ccccc3)CCN2C1=O	-0.3	-1.0	70.0*	6.1	68.5*	-2.8	AS interf DR=>6.48
Cc1sc2ncn(CC(=O)NCC(=O)Nc3ccc4c(c3)OCO4)c(=O)c2c1C	0.4	-1.7	54.9*	-7.6	-0.7	13.5
O=C(NCc1ccccc1)N1CCN2C(=O)[C@@H]3CSCN3C(=O)[C@H]2C1	-0.5	-0.6	74.7*	2.1	74.7*	-4.8	AS interf DR=>6.48
CCOC(=O)c1ccc(Oc2nc(N(C)C)nc(N(C)C)n2)cc1	-0.3	1.4	54.4*	-10.3	2.7	6.7
SMILES	FBW7 activator	GPR151 activ	MITF inh	TEAD-YAP block	MITF confirm	AlphaScreen intf2	others
CCC(C)CC(=O)N1CCc2c(cnc(C)c2CNC(=O)CN2CCCCC2)C1 (configuration not stated)	-0.1	2.6	-11.5	1.9	/	/
COc1ccc(-c2nc3ccccc3c(=O)n2OC(=O)c2ccc(C(C)(C)C)cc2)cc1OC	0.1	-1.8	-3.4	-13.6	/	/
COc1ccc(OC)c(-n2cnc3cc(C(=O)NCc4ccccc4Cl)ccc32)c1	0.1	-0.6	1.7	-0.3	/	/
CC1CCCC(N2CCN(C(=O)c3cccs3)CC2)C1 (configuration not stated)	0.5	-0.1	53.5*	3.2	-5.7	-1.6
CC(=O)N[C@H]1[C@H](Oc2ccc(Cl)cc2Cl)O[C@H](CO)[C@@H](O)[C@@H]1O	-0.1	1.0	-4.8	-2.0	/	/
Cc1cc(Nc2ccc(F)c(Cl)c2)nc(-n2nc(C)cc2C)n1	1.2	-0.8	15.5	5.8	/	/
COc1ccc(OC)c(CN2CCN(CC3CC=CCC3)CC2)c1 (configuration not stated)	-0.1	-0.3	53.9*	-3.4	-1.0	11.7
O=C(Nc1ccc(F)c(C(F)(F)F)c1)C1CCCN1/C=C/C(=O)C(F)(F)F (configuration not stated)	-0.1	-0.4	-8.5	0.8	/	/
c1ccc(CCCN2CCN(C3C4CC5CC(C4)CC3C5)CC2)cc1 (configuration not stated)	0.3	-0.7	69.8*	3.5	2.1	6.6
COc1ccc(C(=O)N2CCCC(c3nc(-c4ccc(F)cc4)no3)C2)c(OC)c1 (configuration not stated)	0.4	-0.9	-1.4	25.1	/	/
COCCOC(=O)C1=C(C)NC2=C(C(=O)CC(c3cccs3)C2)C1c1ccsc1 (configuration not stated)	0.5	1.2	-2.9	-6.9	/	/
Cc1ccc(OCCOCCN2CCOCC2)c(Br)c1	-0.2	-0.2	75.4*	-16.2	7.0	3.0
COc1ccc(C(=O)N2CCN(C(=O)c3cccnc3)CC2)cc1	-0.1	-0.1	5.7	7.0	/	/
COCc1cc(C)nc(SCc2nc3ccccc3[nH]2)c1C#N	0.1	0.7	16.3	-18.8	/	/
Cc1cc(C)n(CCCNCC(O)COc2ccc(C(=O)c3ccccc3)cc2)n1 (configuration not stated)	-0.1	-0.2	59.9*	10.8	-1.6	4.9
Nc1cccc(N2C(=O)c3cc(S(=O)O)cc4c(N)c(S(=O)O)cc(c34)C2=O)c1	-0.2	0.6	57.7*	3.7	79.3*	8.4	AS interf DR=>6.48
Cc1ccc(-c2nc(-c3cccs3)no2)cc1[N+](=O)[O-]	-0.3	-1.0	2.5	-20.9	/	/
CC1CCC(N2CCN(Cc3cccc(Cl)c3)CC2)CC1 (configuration not stated)	0.0	-1.2	63.5*	2.6	2.3	-2.5
CC1(C(=O)O)CCC(C(=O)Nc2ccc(Nc3ccccc3)cc2)C1(C)C (configuration not stated)	-0.1	0.7	12.1	-1.1	/	/
CCOc1cc(CN2CCN(Cc3ccccc3OC)CC2)ccc1OC	0.0	2.5	28.8	3.3	/	/
COc1ccccc1NC(=O)c1cc(S(=O)(=O)NC2CCC(C)CC2)ccc1F (configuration not stated)	0.0	1.7	-2.4	-4.8	/	/
O=C(O)c1cc(-c2ccc(O)cc2)nc2n[nH]c(-c3ccc([N+](=O)[O-])cc3)c12	-0.1	-1.3	-3.6	-1.4	/	/
CN(CCc1ccccn1)Cc1ccccc1[N+](=O)[O-]	0.0	-0.2	57.1*	1.5	10.7	0.7
Oc1ccccc1CNc1ccc2c(c1)OCCO2	-0.2	-0.5	4.6	-19.2	/	/
O=C(c1ccncc1)N1CCN(Cc2ccccc2Br)CC1	-0.3	-0.4	61.5*	0.1	-9.7	-2.3
COc1ccccc1CN1CCN(C(=O)c2cccnc2)CC1	0.0	0.8	57.4*	-0.2	5.8	-8.1
Cc1ccnc(NC(c2ccc(C(C)(C)C)cc2)c2ccc3cccnc3c2O)c1 (configuration not stated)	-0.1	-0.1	-8.8	18.7	/	/
CCN1C(=O)/C(=C/c2ccc(-c3ccc([N+](=O)[O-])cc3)o2)NC1=S	0.4	-0.3	52.0*	3.1	-7.4	13.9
COc1cc(COc2ccc3c4c(c(=O)oc3c2)CCCC4)cc(OC)c1OC	-0.1	1.2	57.0*	-10.4	10.2	4.8
COc1cccc(OC)c1C(=O)N1CCN(Cc2ccco2)CC1	0.1	1.2	60.7*	6.8	-5.5	-9.4
